Compound activity: PubChem, The Scripps Research Institute Molecular Screening Center
DAX1 inh-1 = inhibitors of human orphan nuclear receptor DAX1 (NR0B1); P51843; HEK293 Gal4-DAX1 luciferase reporter, luminescence; inhibition, % at 6.75 µM; hit rate 0.99% among 340,000; AID 504766;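 active = inhibition above the mean over all tested compounds plus 3 SD, cut at about 4.2% in these data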;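 also: 0% = DAX1-transfected cells with DMSO and 100% = empty-vector control cells with DMSO; inhibition shows as a rise in luminescence from relieved DAX1 repression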
Target sequence (P51843 207-470 limits assumed): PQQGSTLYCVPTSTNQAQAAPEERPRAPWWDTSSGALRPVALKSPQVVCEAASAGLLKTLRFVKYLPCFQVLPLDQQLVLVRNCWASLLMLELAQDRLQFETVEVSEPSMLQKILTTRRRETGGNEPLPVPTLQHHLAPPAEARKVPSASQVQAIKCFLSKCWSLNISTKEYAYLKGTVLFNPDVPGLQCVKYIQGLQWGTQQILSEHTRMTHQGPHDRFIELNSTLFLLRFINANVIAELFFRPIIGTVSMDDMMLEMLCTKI
DAX1 inh-2 = DAX1 (NR0B1) inhibition, primary screen | HEK293T StAR-luciferase reporter, SF-1/DAX-1 repression relief | inhibition, % at 6.8 µM | hit rate 1.1% among 370,000 | AID 652010;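 active = inhibition above the mean over all tested compounds plus 3 SD, cut at about 3.6% in these data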;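 also: 0% = DAX-1 cells with DMSO and 100% = cells lacking DAX-1 with DMSO; higher inhibition means more luminescence from relief of DAX-1 repression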
ssDAF12 agonist = S. stercoralis DAF-12 activation, primary screen | HEK293 ssDAF-12/GRIP1 lit1-tk-luc reporter, luminescence; % of 3 µM dafachronic acid response | activation, % at 6.8 µM | hit rate 1% among 370,000 | AID 652126;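 active = activation above the mean over all tested compounds plus 3 SD, cut at about 0.9% in these data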;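 also: 0% = DMSO-only wells and 100% = 3 µM delta7-dafachronic acid wells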
AHR act = activators of human aryl hydrocarbon receptor. activation, % at 5 µM. P35869. AHR-responsive luciferase reporter cells, luminescence. hit rate 2.5% among 320,000. AID 2796; in the data active = activation above about 47%;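 also: 0% = vehicle wells and 100% = reference agonist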
hgDAF12 agonist = activates the H. glycines DAF-12 receptor ligand-binding domain | HEK293 GAL4-hgDAF12 UAS-luciferase reporter, agonist luminescence; normalized to butyrate control | activation, % at 6.8 µM | hit rate 1.8% among 370,000 | AID 687014;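 active = activation above a cutoff set at the mean of all screened compounds plus 3 SD, cut at about 10% in these data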;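 also: 0% = DMSO wells and 100% = sodium butyrate wells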
hcDAF12 agonist = H. contortus DAF-12 activation, primary screen. HEK293 hcDAF-12 lit1-tk-luc reporter, luminescence; 0% DMSO, 100% Δ7-dafachronic acid. activation, % at 6.8 µM. hit rate 1.4% among 370,000;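 active = activation above the mean of all tested compounds plus 3 SD, cut at about 5.5% in these data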;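 also: 100% = response to 3 µM Δ7-dafachronic acid high control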
An asterisk follows results filed as active; / = no result given. Compounds with a hit are over-represented: about 5.7% of the library has one in this group of screens.

SMILES	DAX1 inh-1	DAX1 inh-2	ssDAF12 agonist	AHR act	hgDAF12 agonist	hcDAF12 agonist
O=S1(=O)NC2c3ccccc3CC2O1 (configuration not stated)	0	0	1	20	2	3
O=C(CSc1nnc(-c2ccccc2)n1Cc1ccccc1)N1CCOCC1	-1	0	0	-2	1	0
COc1ccc(NC(=O)C(=O)N2N=C3CCCCC3C2(O)C(F)(F)F)cc1 (configuration not stated)	0	0	-2	28	1	-1
O=C1C(=NO)CCc2ccccc21	2	-2	1.3*	/	1	5
COC(=O)C1=C(C)N(c2ccc(OC)cc2)C(C)=C(C(=O)OC)C1c1ccc(OC)cc1	/	1	0	0	-2	0
CCOC(=O)C1CCCN(S(=O)(=O)c2cc3c(cc2Br)CCN3C(=O)CC)C1 (configuration not stated)	/	0	-1	/	-2	-3
CN(CC(=O)Nc1ccccc1C(F)(F)F)C(=O)c1ccc(N2C(=O)CCC2=O)cc1	4.5*	1	-2	0	-2	0
CCOC(=O)N/N=C/c1c[nH]c2ccccc12	4	-1	0	21	6	6.2*
Cc1ccc(C(=O)OCC(=O)Nc2cc(C(C)(C)C)no2)c(C)c1	1	3.6*	-1	-1	-1	-1
O=C(NC1CCCCCC1)C1CCN(S(=O)(=O)c2cccc3cccnc23)CC1	6.1*	-2	0	-1	-1	-1
CCOc1c(Nc2ccc(C(C)C)cc2)c(=O)c1=O	4	0	-1	12	-1	0
Cc1nc2ccc(NC(=O)c3ccco3)cc2s1	1	2	-1	4	12*	1
COC(=O)C1=C(C)N(C)C(=NCc2cccc(C(F)(F)F)c2)NC1c1ccc(Cl)cc1 (configuration not stated)	/	-1	-1	/	2	0
COC(=O)NC1c2ccccc2Oc2ccc(C)cc21 (configuration not stated)	-2	0	-1	4	-3	-1
Cc1cc(N(C)C)ccc1N=Nc1ccc(N)cc1	3	0	-1	-2	4	1
COc1cc2c(cc1NC(=O)COC(=O)[C@@H](NC(=O)c1ccccc1F)C(C)C)oc1ccccc12	-1	0	-1	59*	1	-1
Cc1cc(N2CCCC2)nc2ccc(NC(=S)NCCCN3CCC(C)CC3)cc12	-1	1	-1	0	0	-1
COc1ccccc1N=Nc1c(O)[nH]c2ccc(Br)cc12	1	0	1.0*	46	2	6.4*
Cc1cc(OCc2cc(C(=O)N(C)Cc3ccccn3)no2)cc(C)c1Cl	1	1	0	13	11*	1
COc1cc(OC)c(C(=O)O/N=C(\N)c2ccccc2)cc1OC	1	0	-1	78*	6	-2
O=C(N/N=C/c1cc(Br)ccc1O)Nc1ccccc1	0	0	-1	51*	4	3
Cc1nn(C)cc1/C=N/NC(=O)c1ccco1	4.9*	1	-1	3	8	2
CCOc1ccccc1NC1=C(Cl)C(=O)N(c2ccc(OC)cc2)C1=O	2	-2	0	2	6	-1
COc1ccc(NS(=O)(=O)c2cccc(C(=O)NCc3ccccn3)c2)cc1	1	-2	-1	2	0	1
Clc1nc(Nc2ccccc2)nc(Nc2ccccc2)n1	-2	0	-1	11	0	-2
SMILES	DAX1 inh-1	DAX1 inh-2	ssDAF12 agonist	AHR act	hgDAF12 agonist	hcDAF12 agonist
O=S1(=O)N[C@H](Cc2ccccc2)COc2cccc(F)c21	/	1	-1	/	-1	-1
CC(C)[C@@H](C)/C=C/[C@@H](C)[C@H]1CC[C@@H]2[C@]1(C)CCC1[C@]23C=C[C@]2(C[C@@H](O)CC[C@]12C)N(C(=O)Cc1ccccc1)O3 (some centres not stated)	/	0	-1	/	-3	-1
COC(=O)c1cccc(NC(=O)Nc2ccccc2OC)c1	6.5*	0	-1	3	5	-1
COc1cccc(N(C(=O)c2ccco2)c2nc(-c3sc(NC(=O)c4ccco4)nc3C)cs2)c1	1	-1	-2	65*	1	-1
COCCOC(=O)N/C=C\c1nc2ccccc2c(=O)[nH]1	0	0	-1	55*	4	0
Nc1nc2ccc(C(=O)Nc3ccc(N4CCOCC4)cc3)cc2s1	1	1	-1	7	7	1
Cc1cccn2c(=O)c(C(=O)NC3CCCCC3C)c(O)nc12 (configuration not stated)	2	4.0*	-1	0	3	-1
COP(=O)(OC)c1nc(-c2cccc3ccccc23)oc1NCc1ccccc1	4.6*	0	-2	6	-5	-2
Cc1cccc(N=C2N=C(N)c3ccccc32)c1	0	1	-2	0	3	0
Cc1ccc(NC(=O)c2cccnc2)cc1S(=O)(=O)N(C)C	0	0	-1	8	-3	0
CCCCCN(C(=O)COC(=O)c1ccc(C)cc1)c1c(N)n(CCCC)c(=O)[nH]c1=O	0	-2	-1	-1	0	1
O=C(c1cc(-c2ccccc2)on1)N1CCN(Cc2ccc3c(c2)OCO3)CC1	1	-1	-1	1	2	-2
CCN(C(=O)COc1ccc(N(C)S(=O)(=O)c2ccc(NC(C)=O)cc2)cc1)C1CCCCC1	-1	0	0	2	2	0
COc1cccc(-c2nc(N3CC(C)CC(C)C3)c3ccccc3n2)c1O (configuration not stated)	0	0	0	/	0	5.9*
Nc1ncnc2c1ncn2[C@@H]1O[C@H](C(=O)N[C@@H](CCc2ccccc2)C(=O)N2CCN(C(=O)C(F)(F)F)CC2)[C@@H](O)[C@H]1O	/	1	-1	/	-3	-1
COc1ccc(CC(=O)Nc2ccc(-c3ccc4nnc(C)n4n3)cc2)cc1OC	5.7*	1	0	-8	-5	-1
Cn1c(-c2cccs2)nc2ccccc21	0	2	0	1	11*	2
Cn1c(-c2ccccn2)[n+](C)c2ccccc21	0	0	-1	1	3	0
O=C(Nc1cc(-c2ccccc2)[nH]n1)c1ccccc1F	/	2	-1	2	12*	2
Cc1c(/C=N\NC(=O)c2ccc(F)cc2)cnn1C	-1	0	-1	5	0	0
O=C1CN(C(=O)c2ccc(Br)o2)C(c2ccccc2)c2cc(Cl)ccc2N1 (configuration not stated)	0	-1	-1	66*	-1	-1
COc1ccccc1NC(=S)NC(=O)Cc1ccccc1	/	0	-1	14	0	-2
CCN(Cc1ccccc1)C(=O)CN1C(=O)NC(CC)(c2ccc(F)cc2)C1=O (configuration not stated)	-1	0	-2	0	-2	-2
C/C(=N\Nc1nc2c(s1)CCCC2)c1ccc(Cl)cc1	2	0	0	23	6	6.3*
COc1cc2c(cc1C1C(C#N)=C(N)OC3=C1C(=O)CC(C)(C)C3)OCO2 (configuration not stated)	4.9*	0	-1	0	-2	-1
